In assay [1] the target is Peroxisome proliferator-activated receptor gamma (Homo sapiens) (UniProt P37231). The experiment in a line: OT_PPARg_PPARgSRC1_0480: Odyssey Thera (OT) 8-hour Protein-Complementation Assay for Peroxisome Proliferator-activated Receptor Gamma / SRC-1 Co-activator (AID 2283387).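 Note: nuclear to cytoplasmic split Venus YFP fluorescence ratio reporting PPARg SRC-1 interaction.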 A digest of the protocol: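 Protein-fragment complementation in HEK293T: Venus YFP halves (residues 1-158, 159-239, mutated to IFP1/IFP2) fused to PPARg/SRC-1. 8 h exposure; N/C ratio at 488 nm; DMSO negative control.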
Peroxisome proliferator-activated receptor gamma (Homo sapiens), sequence (P37231 whole entry, looked up, the tested form may be a part): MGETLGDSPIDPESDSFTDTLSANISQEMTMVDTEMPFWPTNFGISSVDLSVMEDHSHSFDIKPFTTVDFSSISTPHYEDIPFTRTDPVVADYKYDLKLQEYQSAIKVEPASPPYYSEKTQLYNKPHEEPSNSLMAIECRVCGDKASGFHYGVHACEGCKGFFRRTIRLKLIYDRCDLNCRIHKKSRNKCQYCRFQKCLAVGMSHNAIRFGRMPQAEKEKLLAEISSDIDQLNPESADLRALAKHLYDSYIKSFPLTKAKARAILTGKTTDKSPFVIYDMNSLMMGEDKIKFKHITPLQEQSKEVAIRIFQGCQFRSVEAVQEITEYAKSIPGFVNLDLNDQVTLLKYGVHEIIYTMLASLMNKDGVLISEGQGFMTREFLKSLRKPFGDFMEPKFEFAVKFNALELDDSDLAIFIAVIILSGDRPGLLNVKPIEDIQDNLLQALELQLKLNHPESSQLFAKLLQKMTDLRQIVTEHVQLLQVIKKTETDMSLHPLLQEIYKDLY

Assay [2] has the same target. The assay can be described thus: OT_PPARg_PPARgSRC1_1440: Odyssey Thera (OT) 24-hour Protein-Complementation Assay for Peroxisome Proliferator-activated Receptor Gamma/ SRC-1 Co-activator (AID 2283388).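 Note: nuclear to cytoplasmic ratio of reconstituted Venus YFP fluorescence in fixed imaged cells.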 A digest of the protocol:
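Readout: nuclear-to-cytoplasmic 488 nm fluorescence ratio, ≥350 cells per image, 8 images per well, after 24 h compound exposure of HEK293T expressing PPARg/SRC-1 split-YFP fusions. Activity fitted in positive direction against DMSO.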

Inconclusive results are not listed. Activity calls are given as the source filed them. Rule for the calls: active = hit-call score of the fitted dose curve at least 0.9, where 1 is the maximum; inconclusive = response in the unintended direction; inactive = score below 0.9.

For the molecule `OC[C@@H](O)[C@H](O)[C@@H](O)[C@@H](O)CO`, the outcome in assay [1] and in assay [2] was inactive.

Take `[O-]/[N+](=N\O)c1ccccc1`: the call in assay [1] and in assay [2] was inactive.

As to `CC(=O)Nc1cc(S(=O)(=O)O)cc2cc(S(=O)(=O)O)c(N=Nc3ccccc3)c(O)c12`, the molecule was classed as inactive in assay [1] and in assay [2].

Take `CCCCCC1C(=O)CCC1CC(=O)OC` (configuration not stated): the result in assay [1] and in assay [2] was inactive.

In the case of `C=C(C)C(N)=O`, the call in assay [1] and in assay [2] was inactive.

For the molecule `CC(C)C(=O)c1ccccc1`, the call in assay [1] and in assay [2] was inactive.

As for `CCCO[Si](OCCC)(OCCC)OCCC`, the molecule was called inactive in assay [1] and in assay [2].

In the case of `CCNC(=S)NCC`, the molecule was classed as inactive in assay [1] and in assay [2].

Regarding `CCCCC/C=C\C=C\C(=O)OCC`, the molecule was called inactive in assay [1] and in assay [2].

`CCCCCCC(C)O` (configuration not stated): the outcome in assay [1] and in assay [2] was inactive.

As to `CCCc1ccc(N)cc1`, the molecule was classed as inactive in assay [1] and in assay [2].

Turning to `CCCCCCOc1ccc(O)cc1`, the molecule was called inactive in assay [1] and in assay [2].

Take `NC(=O)c1cccnc1`: the molecule was called inactive in assay [1] and in assay [2].

Turning to `O=Cc1ccccc1O`, the molecule was classed as inactive in assay [1] and in assay [2].

Turning to `CC(O)CN` (configuration not stated), the molecule was classed as inactive in assay [1] and in assay [2].

On to `CCc1cccc(O)c1`, for which the molecule was called inactive in assay [1] and in assay [2].

Consider `CCC(=O)OC(C)(C)C1CC=C(C)CC1` (configuration not stated), for which the molecule was called inactive in assay [1] and in assay [2].

`CC(C)(C)c1ccc(S)cc1`: the call in assay [1] and in assay [2] was inactive.

Regarding `COc1ccc(OC)cc1`, the call in assay [1] and in assay [2] was inactive.

As for `[Na+]`, the result in assay [1] and in assay [2] was inactive.

With `CCCCCCCCOS(=O)(=O)O`, the call in assay [1] and in assay [2] was inactive.

For `CCC(C)(C)C1CCC(OC)CC1` (configuration not stated), the molecule was classed as inactive in assay [1] and in assay [2].

Turning to `COc1cc(OC)c2ccc(=O)oc2c1`, the call in assay [1] and in assay [2] was inactive.

With `CC(=O)OC(C)(C)C1CC=C(C)CC1` (configuration not stated), the call in assay [1] and in assay [2] was inactive.

For `c1ccc2scnc2c1`, the molecule was called inactive in assay [1] and in assay [2].

For `CCCCCCCC(=O)N(C)C`, the result in assay [1] and in assay [2] was inactive.

(Values after PubChem BioAssay (EPA / NIEHS).)
